For 77 molecules, inhibition results are on record in PubChem BioAssay AID1066 (SRMLSC, 2008).

Out of some 190,000 compounds screened, about 790 (0.42%) were called active.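 How the source made its calls: active means inhibition above a set limit, the median over all tested compounds plus 3 SD (cut at about 9.5% in these data); inconclusive means no clear call, values can overlap the other calls; inactive means the rest.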 What follows is part of a selection rich in actives, with near analogues and random picks from the rest.

This assay has as its system HMG-CoA reductase (Enterococcus faecalis, mvaE). Briefly: class II HMG-CoA reductase enzyme inhibition – biochemical, Enterococcus faecalis, primary screen (AID 1066).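 Further: enzyme runs in reverse so mevalonate oxidation gives rising NADPH absorbance; 0% = complete reaction with DMSO and 100% = background rate lacking mevalonate.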 The following applies: purified E. faecalis HMGR, NADPH absorbance 340 nm kinetic; at 10 µM; stronger effect = higher value.
For the molecule `Cc1ccc(CSc2nc3[nH]ncc3c(=O)[nH]2)cc1`, the inhibition was -1.81% (inactive).

Take `CC(OC(=O)CCc1nc(=O)c2ccccc2n1C)C(=O)NCc1ccc2c(c1)OCO2` (configuration not stated): the inhibition is 2.38% (inactive).

Turning to `Cc1ccc(CN2CCN(Cc3cccc(C)n3)CC2CCO)cc1` (configuration not stated), the inhibition was -2.73% (inactive).

`COc1ccc(N2C(=O)C(Cc3ccccc3)NC2=S)cc1` (configuration not stated): the inhibition is -5.65% (inactive).

Regarding `COc1ccccc1C(=O)NNC(=O)c1ccc(NC(=O)c2ccccc2)cc1`, the inhibition was 15.3% (active).

For the molecule `O=C(COC(=O)c1ccco1)NCc1ccc(Cl)cc1`, the inhibition was -3.08% (inactive).

For the molecule `Cc1cc(C(=O)N/N=C/c2cc([N+](=O)[O-])cc(C)c2O)n[nH]1`, the inhibition is 1.28% (inactive).

`COCCCNCC(=O)Nc1sc(C)c(C)c1C(=O)OC`: the inhibition was 1.07% (inactive).

Regarding `CSc1ccc(CNCCN2CCOCC2)cc1`, the inhibition is -2.23% (inactive).

Consider `CSc1ccccc1NC(=O)CN(C)CC(=O)Nc1cccc(Br)c1`, for which the inhibition is 3.22% (inactive).

In the case of `CCOC(=O)C1CCN(C(=O)/C=C/c2cc(OC)c(OC)c(OC)c2)CC1`, the inhibition was -1.76% (inactive).

Regarding `CC(C)(C)NC(=O)CN(C(=O)c1csnn1)c1ccccc1-c1ccccc1`, the inhibition was 3.37% (inactive).

As to `CCc1cc(CNC(=O)CC2C(=O)NCCN2CC2CCCCC2)on1` (configuration not stated), the inhibition is 1.73% (inactive).

Take `Cc1onc(C(=O)NN)c1C(=O)N1CCN(C(c2ccccc2)c2ccccc2)CC1`: the inhibition was -0.47% (inactive).

As to `COc1ccc(CC2(CO)CCN(Cc3cnn(C)c3)CC2)cc1`, the inhibition was 1.94% (inactive).

As for `CCC(=O)/C=C1\Sc2ccccc2N1CC`, the inhibition is 11.8% (active).

Turning to `CCc1ccc(C(=O)OCC(=O)NCC(F)(F)F)cc1`, the inhibition was -8.47% (inactive).

`CN1CCN(C(CNS(=O)(=O)c2cccs2)c2cccnc2)CC1` (configuration not stated): the inhibition is -4.32% (inactive).

For `COc1cc(/C=C2/C(=O)ON=C2C)ccc1OCc1cccc(F)c1`, the inhibition was 15.9% (active).

For the molecule `Cc1cccc(-c2ncc(CN3CCC(CO)(CCCc4ccccc4)CC3)cn2)c1`, the inhibition is 3.07% (inactive).

On to `CC(=O)Nc1ccc(NC(=O)C(C)n2c3ccccc3c3nc(=O)cc(C)n32)cc1` (configuration not stated), for which the inhibition was 3.72% (inactive).

On to `N/C(Cc1ccc([N+](=O)[O-])cc1)=N\OC(=O)C1CCCCC1`, for which the inhibition was 5.63% (inactive).

As to `COc1ccc(NC(=O)c2ccccc2CC[N+](=O)[O-])cc1`, the inhibition was -3.38% (inactive).

On to `Cc1nn(CC(=O)Nc2ccc3c(c2)OCO3)c(C)c1[N+](=O)[O-]`, for which the inhibition was -8.05% (inactive).

For `CCOC(=O)CNC(=O)CSc1ccc2nnc(-c3cccnc3)n2n1`, the inhibition was -1.15% (inactive).

`CN(C)S(=O)(=O)c1ccc(NC(=O)N2CCOCC2)cc1`: the inhibition is 15.2% (active).

For `CC(=O)Nc1ccc(S(=O)(=O)N2CCCC2C(=O)O)cc1` (configuration not stated), the inhibition is 18.5% (active).

In the case of `CCOC(=O)Cn1nnnc1C`, the inhibition is -2.01% (inactive).

Regarding `NNC(=O)C1CC(O)CN1S(=O)(=O)c1ccc(Cl)cc1` (configuration not stated), the inhibition is -8.75% (inactive).

For `NS(=O)(=O)c1ccc(N2C(=O)C3C4CC(C(Br)C4Br)C3C2=O)cc1` (configuration not stated), the inhibition is 81.6% (active).

Take `CCOc1ccc(NC(=O)CN2CCN(CC(=O)Nc3ccc(OC)cc3)CC2)cc1`: the inhibition was 11.1% (active).

Turning to `N=C1C(c2nc3ccccc3[nH]2)=C(O)CN1NC(=O)c1c[nH]c2ccccc12`, the inhibition was 1.51% (inactive).

On to `CC(=O)Nc1ccc(C(=O)CSc2nnc(Cc3ccccc3)o2)cc1`, for which the inhibition is 20.1% (active).

`CC1=NN(C(=O)c2ccc(Br)cc2)C(O)(c2ccccc2)C1` (configuration not stated): the inhibition is 3.11% (inactive).

As for `O=C(/C=C/c1ccccc1Cl)Nc1ccc(S(=O)(=O)Nc2ncccn2)cc1`, the inhibition was 9.55% (active).

`COc1ccc(CCCc2nnc(SCc3nc4ccccc4c(=O)[nH]3)n2C)cc1`: the inhibition was 4.13% (inactive).

Consider `CCOc1ccccc1N1CCN(C(=S)Nc2ccc(S(N)(=O)=O)cc2)CC1`, for which the inhibition was -3.56% (inactive).

On to `C/C(=N\OCC(=O)Nc1ccc(Br)cc1)c1cccs1`, for which the inhibition is -3.94% (inactive).

Take `CCOC(=O)CC(NC(=O)C1c2ccccc2Oc2ccccc21)c1ccc(C)cc1` (configuration not stated): the inhibition is -0.18% (inactive).

Take `CC(C)(C)N(CC#CCC(O)(c1ccccc1)C1CCCC1)CCO` (configuration not stated): the inhibition was -1.31% (inactive).

On to `Cc1noc(/C=C/c2ccco2)c1S(=O)(=O)N1CCC(C(=O)Nc2ccc(Cl)cn2)CC1`, for which the inhibition is 0.34% (inactive).

Turning to `Cc1cccc(C(=O)NCCCN2CCCC2=O)c1`, the inhibition is -2.71% (inactive).

Take `Cc1[nH]c2ccccc2c1/C=C(/C#N)C(=O)NC(C)C`: the inhibition is -0.57% (inactive).

As for `CCOC(=O)C1(O)CC(C)=NN1C(=O)c1cccc(Br)c1` (configuration not stated), the inhibition is 16.5% (active).

Consider `CN(CC(=O)Nc1ccccc1F)CC(=O)Nc1ccccc1Br`, for which the inhibition is 9.9% (active).

For the molecule `COc1ccc(NC(=O)c2sc(N)nc2-c2ccccc2)cc1`, the inhibition was 3.25% (inactive).

With `CSCCC(Nc1ccc(S(=O)(=O)N2CCOCC2)cc1[N+](=O)[O-])C(=O)OCC(=O)N(C(C)C)C(C)C` (configuration not stated), the inhibition was -4.18% (inactive).

Take `CC(C)(C)C(=O)N1CCC[C@@]1(CO)C(=O)O`: the inhibition was -3.2% (inactive).

On to `CN1C(=O)/C(=C/c2ccc(C(=O)NC3CCCC3)cc2)Oc2ccccc21`, for which the inhibition was -13.4% (inactive).

As to `Cc1cc(C)c2nc(-c3cccnc3)cc(C(=O)Nc3ccc(S(=O)(=O)Nc4onc(C)c4C)cc3)c2c1`, the inhibition is -2.12% (inactive).

For `O=C(COC(=O)CNS(=O)(=O)c1ccccc1)NC12CC3CC(CC(C3)C1)C2`, the inhibition is -0.89% (inactive).

`CCN=C1S/C(=C\c2cc(Br)ccc2OCC(=O)OCC)C(=O)N1CC`: the inhibition was -2.47% (inactive).

For `Cc1ncc([N+](=O)[O-])n1CCOC(=O)c1ccc(Br)cc1`, the inhibition is 10% (active).

As to `COc1ccc(C(=O)NC2CCN(C(=S)NCCc3ccccc3)CC2)cc1`, the inhibition was 16.3% (active).

As to `CCOc1cc(-c2cc(-c3ccc(OC)cc3)nc(N)c2C#N)ccc1O`, the inhibition was -5.02% (inactive).

Regarding `O=C(Cn1cnc([N+](=O)[O-])n1)NCCc1ccccc1`, the inhibition was 3.82% (inactive).

For the molecule `FC(F)Oc1ccccc1NC(=S)Nc1cccc(Cl)c1Cl`, the inhibition is -10.5% (inactive).

With `COC(=O)C1=C(C)N(c2ccc(C)cc2)/C(=C/c2ccc(O)cc2)C1=O`, the inhibition was 1.84% (inactive).

Regarding `CCCC(=O)Nc1cccc(NC(=S)NC(=O)C(C)Oc2ccc(Cl)cc2Cl)c1` (configuration not stated), the inhibition was -6.26% (inactive).

For the molecule `COc1cccc(C2SCC(=O)N2c2cccc(C)c2)c1OC` (configuration not stated), the inhibition is -2.05% (inactive).

Turning to `CC1=NN(C(=O)c2ccccc2Br)C(O)(c2cccnc2)C1` (configuration not stated), the inhibition is 0.91% (inactive).

On to `CCN(CC)c1ccc(S(=O)(=O)N2CCOCC2)cc1NC(=O)CSc1cccc[n+]1[O-]`, for which the inhibition is -6.45% (inactive).

As to `COc1ccc(C2C(C#N)=C(N)N(c3ncn[nH]3)C3=C2C(=O)CCC3)cc1` (configuration not stated), the inhibition was 3.99% (inactive).

As to `Cc1nc2sc3c(c2c(=O)n1NC(=O)CCl)CCCC3`, the inhibition is -4.51% (inactive).

Take `CC1(C)OC(=O)C(=CNC(CO)C(=O)O)C(=O)O1` (configuration not stated): the inhibition was -0.06% (inactive).

`Cc1ccc(C(=O)NCC(=O)O)s1`: the inhibition is -1% (inactive).

Consider `Cc1nn(CCOc2ccc(Br)cc2)c(C)c1[N+](=O)[O-]`, for which the inhibition was -5.05% (inactive).

For the molecule `O=C(Cc1ccc([N+](=O)[O-])cc1)N/N=C/c1ccco1`, the inhibition is 3.38% (inactive).

Turning to `O=C(O)/C=C/c1ccc(S(=O)(=O)N2CCCCCC2)cc1`, the inhibition is -1.58% (inactive).

As to `CN(Cc1ccccn1)Cc1nc(-c2ccc(Cl)cc2)no1`, the inhibition was -4.55% (inactive).

As for `CC(CCn1cccn1)NC(=O)CCc1nnc(CCc2ccccc2)o1` (configuration not stated), the inhibition was -1.69% (inactive).

As for `Oc1cccc2ccc(/C=C/c3ccc(Br)s3)nc12`, the inhibition is 0.35% (inactive).

`CCN(C(=O)CSc1nnc2ccccn12)C1CCS(=O)(=O)C1` (configuration not stated): the inhibition was -6.19% (inactive).

For the molecule `O=Cc1ccc(Oc2cccc(C(F)(F)F)c2)nc1`, the inhibition is -2.83% (inactive).

For `CCOC(=O)C1CCN(S(=O)(=O)c2cc(F)ccc2OC)CC1`, the inhibition was -2.34% (inactive).

Take `CCN(C(=O)COc1cccnc1[N+](=O)[O-])C1CCS(=O)(=O)C1` (configuration not stated): the inhibition is 1.64% (inactive).

For the molecule `CC(NC(=O)CSc1nc2c(cc1C#N)CN(C)CC2)c1ccccc1` (configuration not stated), the inhibition was -4.51% (inactive).

Broadly, the inhibition is the drop in the measured response relative to a control, in per cent.
